Where “and” joins values, the source holds several entries; their conditions need not be identical. Identical values can stand only once. Results filed as inconclusive are left out. Calls of active or inactive are those of the source. Calls come from the whole dose curve; as a rule, active = well fitted curve in the direction sought with a large enough effect in the repeat runs; inconclusive = weak or mixed curves; inactive = no such curve, though single readings can be large; an effect the other way counts as inactive or inconclusive.
What was measured:
[1] = A CellTox Green Cytotoxicity Assay to monitor cytotoxicity in HepG2 cells - 0 hour (AID 1224882); note: nearly all actives have a fitted effect of over 35% in size; note: potency is the fitted concentration of half-maximal effect
Outline: (§1)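 Nonlytic assay: viable cells exclude the dye, so fluorescence scales with cell death. HepG2 at 600 cells/well, compounds added after 5 h, signal read across 40 h.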

[2] = A CellTox Green Cytotoxicity Assay to monitor cytotoxicity in HepG2 cells - 32 hour (AID 1224883); note: nearly all actives have a fitted effect of over 50% in size; note: potency is the fitted concentration of half-maximal effect
Outline: as §1

[3] = A CellTox Green Cytotoxicity Assay to monitor cytotoxicity in HEK293 cells - 8 hour (AID 1224884); note: nearly all actives have a fitted effect of over 35% in size; note: potency is the fitted concentration of half-maximal effect
Outline: (§2)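 Seeding of HEK293 cells together with cytotoxicity dye preceded a 5 h incubation at 37 C/5% CO2. Test compounds in DMSO were then added and fluorescence monitored across 40 h.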

[4] = qHTS RealTime-Glo MT Cell Viability Assay in HepG2 cells - 16 hour (AID 1224885); note: nearly all actives have a fitted effect of over 50% in size; note: potency is the fitted concentration of half-maximal effect
Outline: (§3)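 qHTS, HepG2, 600 cells/well, RealTime-Glo (NanoLuc + prosubstrate) added with cells; 5 h preincubation; DMSO compound addition; 37 C; luminescence at 0/8/16/24/32/40 h.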

[5] = qHTS RealTime-Glo MT Cell Viability Assay in HEK293 cells - 24 hour (AID 1224886); note: nearly all actives have a fitted effect of over 50% in size; note: potency is the fitted concentration of half-maximal effect
Outline: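 Assay medium contained NanoLuc luciferase plus cell-permeant prosubstrate, added with HEK293 cells at 600 cells/well. After 5 h at 37 C/5% CO2 compounds were added; plates stayed at 37 C for 40 h with serial luminescence reads.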

[6] = qHTS RealTime-Glo MT Cell Viability Assay in HEK293 cells - 8 hour (AID 1224887); note: nearly all actives have a fitted effect of over 50% in size; note: potency is the fitted concentration of half-maximal effect
Outline: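 Tox21 screen in HEK293 using RealTime-Glo MT chemistry, with cells and reagent co-dispensed. Luminescence proportional to viable cell number was captured at intervals during 40 h compound exposure at 37 C.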

[7] = A CellTox Green Cytotoxicity Assay to monitor cytotoxicity in HEK293 cells - 16 hour (AID 1224888); note: nearly all actives have a fitted effect of over 35% in size; note: potency is the fitted concentration of half-maximal effect
Outline: as §2

[8] = qHTS RealTime-Glo MT Cell Viability Assay in HepG2 cells - 0 hour (AID 1224889); note: nearly all actives have a fitted effect of over 50% in size
Outline: as §3

[9] = A CellTox Green Cytotoxicity Assay to monitor cytotoxicity in HepG2 cells - 8 hour (AID 1224890); note: nearly all actives have a fitted effect of over 45% in size; note: potency is the fitted concentration of half-maximal effect
Outline: as §1

[10] = qHTS assay to identify small molecule antagonists of the estrogen receptor alpha (ER-alpha) signaling pathway using the BG1 cell line in the presence of 0.1 nM 17-beta-estradiol - cell viability counter screen (AID 1259241); note: nearly all actives have a fitted effect of over 40% in size
Outline: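 VM7Luc4E2, 4,000 cells/well, phenol red-free medium + 10% charcoal-stripped FBS; 24 hr plating; cpd + 0.1 nM E2 final, 22 hr 37C/5% CO2; CellTiter-Fluor 30 min, fluorescence.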

Measured: Potency

COc1ccc2c(c1OC)C(=O)O[C@H]2[C@@H]1c2cc3c(cc2CCN1C)OCO3
inactive: [1] | [2] | [3] | [4] | [5] | [6] | [7] | [8] | [9]

C[C@@H]1C[C@@H]([C@H](O)CC2CC(=O)NC(=O)C2)C(=O)[C@@H](C)C1
active: [5] 434 nM and 245 nM and 169 nM
inactive: [1] | [2] | [3] | [4] | [6] | [7] | [8] | [9] | [10]

C#CC(O)(C=CCl)CC (stereo unspecified)
inactive: [1] | [2] | [3] | [4] | [5] | [6] | [7] | [8] | [9]

NC(=S)c1c(Cl)cccc1Cl
inactive: [1] | [2] | [3] | [4] | [5] | [6] | [7] | [8] | [9] | [10]

COCc1cnc(C2=NC(C)(C(C)C)C(=O)N2)c(C(=O)O)c1 (stereo unspecified)
inactive: [1] | [2] | [3] | [4] | [5] | [6] | [7] | [8] | [9]

CCNC(=O)NC(=O)/C(C#N)=N/OC
inactive: [1] | [2] | [3] | [4] | [5] | [6] | [7] | [8] | [9]

CCC1CCC(=O)O1 (stereo unspecified)
inactive: [1] | [2] | [3] | [4] | [5] | [6] | [7] | [8] | [9] | [10]

CCCC1CCCCN1 (stereo unspecified)
inactive: [1] | [2] | [3] | [4] | [5] | [6] | [7] | [8] | [9] | [10]

CC(C)(C#N)C(C)(C)C#N
inactive: [1] | [2] | [3] | [4] | [5] | [6] | [7] | [8] | [9] | [10]

CCCSP(=S)(OCC)Oc1ccc(SC)cc1 (stereo unspecified)
inactive: [1] | [2] | [3] | [4] | [5] | [6] | [7] | [8] | [9] | [10]

CN(C1CCCCC1)C1CCCCC1
inactive: [1] | [2] | [3] | [4] | [5] | [6] | [7] | [8] | [9] | [10]

O=C(O)CCCOc1ccc(Cl)cc1Cl
inactive: [1] | [2] | [3] | [4] | [5] | [6] | [7] | [8] | [9] | [10]

c1ccc2sc(SNC3CCCCC3)nc2c1
inactive: [1] | [2] | [3] | [4] | [5] | [6] | [7] | [8] | [9] | [10]

O=S(=O)(c1ccccc1)c1ccccc1
inactive: [1] | [2] | [3] | [4] | [5] | [6] | [7] | [8] | [9] | [10]

N#CC(C#N)=C(C#N)C#N
inactive: [1] | [2] | [3] | [4] | [5] | [6] | [7] | [8] | [9] | [10]

FC(F)OC(F)(F)C(F)Cl (stereo unspecified)
inactive: [1] | [2] | [3] | [4] | [5] | [6] | [7] | [8] | [9]

CCCCCCCCCCCCCCCl
inactive: [1] | [2] | [3] | [4] | [5] | [6] | [7] | [8] | [9] | [10]

OCCCl
inactive: [1] | [2] | [3] | [4] | [5] | [6] | [7] | [8] | [9]

O=C(O)C(F)(F)C(F)(F)C(F)(F)C(F)(F)C(F)(F)F
inactive: [1] | [2] | [3] | [4] | [5] | [6] | [7] | [8] | [9] | [10]

O=C(O)C(O)C(O)C(=O)O (stereo unspecified)
inactive: [1] | [2] | [3] | [4] | [5] | [6] | [7] | [8] | [9]

CC(C)(C)NCC(O)c1cc(Cl)c(N)c(C(F)(F)F)c1 (stereo unspecified)
inactive: [1] | [2] | [3] | [4] | [5] | [6] | [7] | [8] | [9]

O=S(=O)(Cl)Cl
inactive: [1] | [2] | [3] | [4] | [5] | [6] | [7] | [8] | [9]

CC(Oc1cc(Cl)c(Cl)cc1Cl)C(=O)O (stereo unspecified)
inactive: [1] | [2] | [3] | [4] | [5] | [6] | [7] | [8] | [9]

CC(C)OC(=O)Cc1ccccc1
inactive: [1] | [2] | [3] | [4] | [5] | [6] | [7] | [8] | [9]

NNCCO
inactive: [1] | [2] | [3] | [4] | [5] | [6] | [7] | [8] | [9] | [10]

CCCBr
inactive: [1] | [2] | [3] | [4] | [5] | [6] | [7] | [8] | [9] | [10]

CCCCC#N
inactive: [1] | [2] | [3] | [4] | [5] | [6] | [7] | [8] | [9] | [10]

CNC(=O)Oc1cccc(N=CN(C)C)c1
inactive: [1] | [2] | [3] | [4] | [5] | [6] | [7] | [8] | [9] | [10]

C[N+](C)(C)CCOC(=O)C(O)(c1ccccc1)c1ccccc1
inactive: [1] | [2] | [3] | [4] | [5] | [6] | [7] | [8] | [9] | [10]

O=[N+]([O-])/C=C/c1ccccc1
inactive: [1] | [3] | [7] | [8]
active: [2] 17.7 µM | [4] 49.8 µM and 21.9 µM | [5] 6.27 µM and 13.8 µM | [6] 14 µM and 15.5 µM

COC(=O)C1(O)c2ccccc2-c2ccccc21
inactive: [1] | [2] | [3] | [4] | [5] | [6] | [7] | [8] | [9]

C=CCc1ccccc1O
inactive: [1] | [2] | [3] | [4] | [5] | [6] | [7] | [8] | [9]

C=CC(=O)NC(C)(C)CC(C)=O
inactive: [1] | [2] | [3] | [4] | [5] | [6] | [7] | [8] | [9]

CC1(C)CC(=O)CC(C)(C)N1[O]
inactive: [1] | [2] | [3] | [4] | [5] | [6] | [7] | [8] | [9]

CCN(C(C)=O)c1cccc(-c2ccnc3c(C#N)cnn23)c1
inactive: [1] | [2] | [3] | [4] | [5] | [6] | [7] | [8] | [9] | [10]

C=CCOCC1CO1 (stereo unspecified)
inactive: [1] | [2] | [3] | [4] | [5] | [6] | [7] | [8] | [9]

C[C@H](N)[C@H](O)c1ccc(O)c(O)c1
active: [1] 26.8 µM | [2] 21.3 µM | [3] 19 µM | [7] 21.3 µM | [9] 26.8 µM
inactive: [4] | [5] | [6] | [8] | [10]

NC(=O)CF
inactive: [1] | [2] | [3] | [4] | [5] | [6] | [7] | [8] | [9]

CN[C@@H](C)[C@H](O)c1ccccc1
inactive: [1] | [2] | [3] | [4] | [5] | [6] | [7] | [8] | [9] | [10]

OC[P+](CO)(CO)CO
inactive: [1] | [2] | [3] | [4] | [5] | [6] | [7] | [8] | [9] | [10]

NCCc1cc(O)c(O)cc1O
inactive: [1] | [2] | [3] | [4] | [5] | [6] | [7] | [8] | [9] | [10]

COc1ccc(C(O)(c2cncnc2)C2CC2)cc1 (stereo unspecified)
inactive: [1] | [2] | [3] | [4] | [5] | [6] | [7] | [8] | [9] | [10]

Nc1ccccc1C(=O)OCC(O)CO (stereo unspecified)
inactive: [1] | [2] | [3] | [4] | [5] | [6] | [7] | [8] | [9] | [10]

CC(C)c1ccc(NC(=O)N(C)C)cc1
inactive: [1] | [2] | [3] | [4] | [5] | [6] | [7] | [8] | [9] | [10]

Cc1ncc(C[n+]2csc(CCO)c2C)c(N)n1
inactive: [1] | [2] | [3] | [4] | [5] | [6] | [7] | [8] | [9] | [10]

O=C1CC[C@@]2(O)[C@H]3Cc4ccc(O)c5c4[C@@]2(CCN3CC2CC2)[C@H]1O5
inactive: [1] | [2] | [3] | [4] | [5] | [6] | [7] | [8] | [9] | [10]

Nc1cc(Cl)cc(C(=O)O)c1Cl
inactive: [1] | [2] | [3] | [4] | [5] | [6] | [7] | [8] | [9] | [10]

CCOP(=O)(O)C(N)=O
inactive: [1] | [2] | [3] | [4] | [5] | [6] | [7] | [8] | [9] | [10]

— PubChem BioAssay (Tox21)
